# PubChem BioAssay (Tox21)
# Inconclusive results are not listed. The source made the active and inactive calls. Calls follow the shape of the dose curve; as a rule, active = well fitted inhibition curve with a large enough effect in the signal ratio in the repeat runs (not every such curve was filed as active); inconclusive = weak or mixed curves, or effect the other way; inactive = no such curve, though single readings can be large or run the other way; the % refers to the signal ratio.
# Molecular target: Peroxisome proliferator-activated receptor delta (Homo sapiens) (UniProt Q03181)
# Experiment: qHTS assay to identify small molecule antagonists of the peroxisome proliferator-activated receptor delta (PPARd) signaling pathway (AID 743215);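 also: cells stimulated with agonist L165041 at 300 nM final during compound exposure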
# Details: HEK293H PPARd-UAS-bla, beta-lactamase FRET ratio, antagonist, 17 h; series mostly up to 62 µM; ratio activity, negative = inhibition: at the top concentration
# Source text: U.S. Tox21 Program National Center for Advancing Translational Sciences [NCATS] NIH Chemical Genomics Center [NCGC] U.S. Environmental Protection Agency [EPA] National Institutes of Environmental Health Sciences [NIEHS] National Toxicology Program [NTP] U.S. Food and Drug Administration [FDA] Tox21 Assay Overview: The peroxisome proliferator-activated receptors (PPARs) are lipid-activated transcription factors of the nuclear receptor superfamily with three distinct subtypes namely PPAR alpha, PPAR delta (PPARd) and PPAR gamma. All these subtypes heterodimerizes with Retinoid X receptor (RXR) and have different physiological functions. […] To identify the compounds that inhibit PPAR-delta signaling, GeneBLAzer PPAR delta UAS-bla HEK293H cell line (Invitrogen, Carlsbad, CA, USA) containing a beta-lactamase reporter gene under the control of an Upstream Activator Sequence (UAS) was used to screen the Tox21 compound library.
# Tox21 Assay Protocol Summary: PPARd-bla cells were dispensed at 3000 cells/5uL/well in 1536-well black wall/clear bottom plates using a Multidrop Combi (Thermo Fisher Scientific, Waltham, MA) dispenser. After the assay plates were incubated at 37 C and 5% CO2 for 5 h, 23 nL of compounds dissolved in DMSO, positive controls or DMSO only was transferred to the assay plate by a Pintool station (Kalypsys, San Diego, CA), followed by addition of 1ul L165041 (300 nM, final concentration in the wells). The assay plates were incubated at 37 C for 17 h, and then 1 uL of LiveBLAzerTM B/G FRET substrate was added using a Bioraptr Flying Reagent Dispenser (FRD) workstation (Beckman Coulter, Indianapolis, IN, USA). The assay plates were incubated at room temperature for 2 h and fluorescence intensity was measured by an Envision plate reader (PerkinElmer, Shelton, CT).
# % is scaled to controls: 0 for no effect and ±100 for the full control effect.
# Peroxisome proliferator-activated receptor delta (Homo sapiens), sequence (Q03181 whole entry, looked up): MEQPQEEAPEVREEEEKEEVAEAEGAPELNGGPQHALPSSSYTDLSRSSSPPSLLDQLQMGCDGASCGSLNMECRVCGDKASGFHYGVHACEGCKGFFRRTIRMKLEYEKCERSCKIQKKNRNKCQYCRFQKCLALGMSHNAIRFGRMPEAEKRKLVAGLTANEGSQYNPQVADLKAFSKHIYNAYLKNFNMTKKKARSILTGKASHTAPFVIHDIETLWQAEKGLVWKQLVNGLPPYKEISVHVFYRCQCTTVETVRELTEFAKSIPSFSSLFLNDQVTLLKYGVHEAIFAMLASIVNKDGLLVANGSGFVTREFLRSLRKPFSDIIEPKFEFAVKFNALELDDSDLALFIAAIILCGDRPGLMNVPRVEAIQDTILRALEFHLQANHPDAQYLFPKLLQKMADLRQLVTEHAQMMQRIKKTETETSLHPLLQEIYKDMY
row,SMILES,"ratio activity, negative = inhibition"
1,Cc1ccc(C(C)c2ccc(C)c(C)c2)cc1C,-4.68% (inactive)
2,CC(C)(C)c1cc(CCC(=O)OCC(COC(=O)CCc2cc(C(C)(C)C)c(O)c(C(C)(C)C)c2)(COC(=O)CCc2cc(C(C)(C)C)c(O)c(C(C)(C)C)c2)COC(=O)CCc2cc(C(C)(C)C)c(O)c(C(C)(C)C)c2)cc(C(C)(C)C)c1O,-5.88% [at 28.9 µM] (inactive)
3,COc1cc(C(C)(C)C)c(O)c(C(C)(C)C)c1,7.43% (inactive)
4,CC(C)c1ccc2c(C(C)C)cc(C(C)C)c(S(=O)(=O)O)c2c1,-2.34% [at 80.4 µM] (inactive)
5,CC(C(=O)O)c1ccc(-c2ccccc2)c(F)c1 (stereo not given),-3.71% (inactive)
6,CCCCOC(=O)c1ccccc1C(=O)OCC(CC)CCCC (stereo not given),-17.9% (inactive)
7,CC[C@H](C)[C@@H](C(=O)O)n1sc2ccccc2c1=O,0.521% (inactive)
8,O=C(CC(=O)c1ccccc1)c1ccccc1,0.329% [at 80.4 µM] (inactive)
9,CN(C)CC[C@@H](c1ccc(Br)cc1)c1ccccn1,-2.56% (inactive)
10,CN(C)CCCOc1nn(Cc2ccccc2)c2ccccc12,-19.9% (inactive)
11,NC[C@H]1O[C@H](O[C@H]2[C@H](O)[C@@H](O[C@H]3O[C@H](CO)[C@@H](O)[C@H](N)[C@H]3O)[C@H](N)C[C@@H]2N)[C@H](O)[C@@H](O)[C@@H]1O,3.27% [at 6.26 µM] (inactive)
12,C1CCC2OC2C1 (stereo not given),8.19% [at 80.4 µM] (inactive)
13,Cn1c(=O)c2c(ncn2CC(O)CO)n(C)c1=O (stereo not given),-27.5% (inactive)
14,CC(=O)O[C@H]1C[C@@H]2CC[C@@H]3[C@H](CC[C@@]4(C)[C@H]3C[C@H]([N+]3(C)CCCCC3)[C@@H]4OC(C)=O)[C@@]2(C)C[C@@H]1N1CCCCC1,-2.49% (inactive)
15,COC(=O)CSc1cc(N=c2sc(=O)n3n2CCCC3)c(F)cc1Cl,-8.77% (inactive)
16,COC(=O)C(C)=O,-22% [at 80.4 µM] (inactive)
17,O=C(Cl)c1ccc([N+](=O)[O-])cc1,4.67% (inactive)
18,CCN(CC)CCOC(=O)C1(c2ccccc2)CCCC1,0.162% (inactive)
19,c1ccc(CNCc2ccccc2)cc1,0.116% (inactive)
20,Cc1ccc(C(N)=O)cc1N,15.4% (inactive)

row,SMILES,"ratio activity, negative = inhibition"
1,C=C(C)C(=O)OCCN(C)C,-19.6% [at 80.4 µM] (inactive)
2,CCC(C)N(C)C(=O)c1cc2ccccc2c(-c2ccccc2Cl)n1 (stereo not given),-17.2% (inactive)
3,CC(=O)OC/C=C/c1ccccc1,-7.18% (inactive)
4,O=C1Nc2cc(Cl)ccc2Oc2ccccc21,2.85% (inactive)
5,CCOc1ccc2[nH]cc(C(=O)NCc3ccccc3)c(=O)c2n1,0.715% (inactive)
6,CCCCC(CC)(CO)CO,0.543% (inactive)
7,CCCC(=O)OCC,-20.6% (inactive)
8,Cn1c(N)nc2nc[nH]c2c1=O,1.39% (inactive)
9,O=C(NN1CCCC1)NS(=O)(=O)c1ccc(Cl)cc1,-7.52% (inactive)
10,CCCC[C@H]1CN(CC2CCOCC2)C(=O)OC12CCN(C1(C)CCN(C(=O)c3c(C)ncnc3C)CC1)CC2,9.32% (inactive)
11,O=C(O)c1cccc(N(Cc2cccnc2)c2ccc(OC(F)F)c(OC(F)F)c2)c1,-18.5% (inactive)
12,O=C1[C@H](CC[C@H](O)c2ccc(F)cc2)[C@@H](c2ccc(O)cc2)N1c1ccc(F)cc1,3.18% (inactive)
13,O=CNc1ccccc1,1.85% [at 80.4 µM] (inactive)
14,OC(CCN1CCCCC1)(c1ccccc1)C1CCCCC1 (stereo not given),-9.94% (inactive)
15,CCCCCCc1ccc(N)cc1,1.09% (inactive)
16,CCCCC(CC)COCCCN (stereo not given),3.44% (inactive)
17,CC(C)c1ccccc1C(C)C,5.82% (inactive)
18,CCN(CC)C(C)CN1c2ccccc2Sc2ccccc21 (stereo not given),0.572% (inactive)
19,O=C(O)c1cn(C2CC2)c2cc(Cl)c(F)cc2c1=O,12.4% (inactive)
20,CN1CCC(=C2c3ccccc3CCc3sccc32)CC1,-4.58% (inactive)
